These results are taken from PubChem BioAssay (NCI).

SMILES strings stand for the structures. The panel holds about 83,000 compounds, 20% with a hit somewhere; the sample as a whole holds those more often.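 Single-dose data. Exposure time 48 hours. Values below 10 considered active.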 Values without a mark were called inactive. The source made the active and inactive calls.

The first test concerns SF-539 CNS. The test can be described thus: NCI-60 one-dose screen, 48 h (100 = growth as untreated, 0 = no growth, -100 = all killed). Particulars: 10 µM unless noted.
Regarding `COc1ccc(N2C(=O)/C(=C/C(Cl)=C/c3ccc([N+](=O)[O-])cc3)SC2=S)cc1`, the growth is -22.8% (active).

With `COc1ccc(C2=C/C(=C\c3ccccc3O)C(=O)N2Cc2ccccc2)cc1`, the growth was 101%.

In the case of `COC(=O)[C@H]1Cc2c([nH]c3ccccc23)[C@H](c2ccc3c(c2)OCO3)N1`, the growth is 92.8%.

Regarding `O=C(Nc1ncc(Cc2ccccc2)s1)c1ccc2c(c1)OCCO2`, the growth was -10.4% (active).

As for `CC(=O)CC(=O)c1ccccc1.[Cu+2]`, the growth is 105%.

In the case of `COC1CC(O)C2=C(CC3C(/C(C)=C\CC=C(C)C)CCC3(C)O2)C1=O` (configuration not stated), the growth was 109%.

In the case of `Nc1c(C(=O)c2ccc(Cl)cc2)sc(Nc2ccccc2)c1-c1nc2ccccc2s1`, the growth was 43.2%.

On to `C=CC(=O)Nc1ccc2ncnc(Nc3cccc(NS(=O)(=O)CCC)c3Cl)c2c1`, for which the growth was 44.4%.

Regarding `CCN1C(=O)N(CC)C2C1NC(=S)N2/N=C/C=C/c1ccccc1` (configuration not stated), the growth is -13.8% (active).

On to `Oc1cccc2c1NCCC2`, for which the growth is 26.4%.

As for `CCOC(=O)c1cnc2sc(-c3ccc(OC)cc3)nc2c1Cl`, the growth is 104%.

Turning to `Cc1ccc2nc(/C=C/c3ccc(N(C)C)cc3)cc(C)c2c1`, the growth is 9.33% (active).

Turning to `C=CCOC(=O)C1=C(C)N(CC)C(=O)N(CC)C1c1c(Cl)n(C)c2ccccc12` (configuration not stated), the growth was 88.2%.

As for `C=C(C)[C@@H]1CC[C@]2(COC(=O)c3cccnc3)CC[C@]3(C)[C@H](CC[C@@H]4[C@@]5(C)CCCN(C(=O)c6cccnc6)C(C)(C)[C@@H]5CC[C@]43C)[C@@H]12`, the growth was 46.4%.

Take `COc1ccc(C2=NN3C(C2)c2cc(Br)ccc2OC3c2ccncc2)cc1` (configuration not stated): the growth was 86.2%.

As for `C=CC(=O)NCc1cccc(Nc2ncc(Br)c(NCCCNC(=O)C3CCC3)n2)c1`, the growth was -68% (active).

As for `O=C(O)/C=C/c1cn(-c2ccccc2)nc1-c1ccc(F)cc1`, the growth is 92.6%.

In the case of `CCNCCNc1c(C)c(-c2ccc(C(F)(F)F)cc2)c(C#N)c2nc3ccccc3n12`, the growth was 82.7%.

Regarding `O=C1CCc2c(sc3[nH]c(=S)n(-c4cc(C(F)(F)F)cc(C(F)(F)F)c4)c(=O)c23)C1`, the growth is -51.1% (active).

For `COc1cc2cc(Oc3ccc(NC(=O)Nc4ccc(F)c(C(F)(F)F)c4)cc3)c(C)nc2cc1OCCN1CCCCC1`, the growth is 75.3%.

Regarding `Cc1ccc2c(c1)CC(O)CC1C(=O)N(CCO)CC(=O)N21` (configuration not stated), the growth was 102%.

Take `CC(C)(C)CC(C)(C)Nc1c(-c2c(O)c3ccccc3oc2=O)nc2sccn12`: the growth was 101%.

Consider `O=C1NC(=O)C(=Cc2cc(-c3ccc(Cl)cc3)n(-c3ccccc3)n2)C(=O)N1`, for which the growth was 96.5%.

For the molecule `CCOC(=O)c1c2c(n3ccc(NC(=O)CCN4CCCC4)cc13)C(=O)c1ncccc1C2=O`, the growth is -75.8% (active).

Take `COc1ccc(-c2ccc(-c3ccc(C(=N)N)o3)o2)cc1`: the growth is 23%.

With `CC(C)c1nc(N(C)S(C)(=O)=O)nc(-c2ccc(F)cc2)c1/C=C/C(=O)C[C@@H](O)CC(=O)O`, the growth is 104%.

Turning to `CCOc1cc(\C=N/N=C(N)/C(N)=N\N=C/c2ccc(O)c(OCC)c2)ccc1O`, the growth is 112%.

Another test concerns UACC-257 melanoma. The description is as above. To be noted: 10 µM unless noted.
Regarding `C=C1C(=O)O[C@H]2[C@H]1CC/C(COC(=O)NCc1ccc(Cn3c(=O)sn(CCCC)c3=O)cc1)=C\CC[C@@]1(C)O[C@@H]21`, the growth is 50.8%.

For the molecule `O=C(Nc1ncc(Cc2ccccc2)s1)c1cc(-c2ccccc2)nc2ccccc12`, the growth is 92.9%.

On to `CC(=O)Oc1ccccc1C(=O)N(Cc1ccc2c(Cl)cc(Cl)c(O)c2n1)c1ccccc1`, for which the growth is 78.6%.

For `O=C(Nc1ccccc1)Nc1ccccc1CNc1nc(Nc2ccc(OCCN3CCCC3)cc2)ncc1Cl`, the growth is 75.3%.

For the molecule `C#Cc1ccc(NC(=O)Cc2ccc(/C=C/C(=O)c3nccn3C)cc2)cc1`, the growth is 103%.

For `O=C(O)c1nn(-c2ccc(Cl)cc2)nc1N1CCCC1`, the growth was 94.7%.

Consider `CCc1ccc(Cc2cnc(NC(=O)c3cc(C)oc3C)s2)cc1`, for which the growth was 52.1%.

With `O=C(NCCN1CCOCC1)c1cncnc1Nc1ccc2c(ccn2Cc2ccccn2)c1`, the growth was 102%.

As to `CC/C(=C(/c1ccc(Cl)cc1)c1ccc(OCCN2CCCCCC2)cc1)c1ccccc1`, the growth is 92.4%.

Take `CC(=O)OCC(=O)O[C@@H]1C[C@]2(C(C)C)O[C@@]1(C)[C@@H]1CC[C@@H](C)[C@H]1[C@@H]2OC(=O)/C=C/c1ccccc1`: the growth was 92.5%.

Turning to `COc1ccc(C(=O)/C=C/c2ccc(C)cc2)cc1S(N)(=O)=O`, the growth is 83.2%.

Turning to `Cc1ccc(Nc2oc(-c3ccccc3)nc2[P+](c2ccccc2)(c2ccccc2)c2ccccc2)cc1`, the growth is -42.5% (active).

Consider `COc1ccc(N/N=C/c2ccc3c(c2)Sc2ccccc2N3C)cc1`, for which the growth is 96.1%.

In the case of `COc1ccc(N2C(=O)/C(=C/C(Cl)=C/c3ccc([N+](=O)[O-])cc3)SC2=S)cc1`, the growth was 48.2%.

Turning to `COc1ccc(C2=C/C(=C\c3ccccc3O)C(=O)N2Cc2ccccc2)cc1`, the growth was 71.7%.

As for `COC(=O)[C@H]1Cc2c([nH]c3ccccc23)[C@H](c2ccc3c(c2)OCO3)N1`, the growth was 107%.

As for `O=C(Nc1ncc(Cc2ccccc2)s1)c1ccc2c(c1)OCCO2`, the growth is 45.1%.

On to `CC(=O)CC(=O)c1ccccc1.[Cu+2]`, for which the growth is 102%.

`COC1CC(O)C2=C(CC3C(/C(C)=C\CC=C(C)C)CCC3(C)O2)C1=O` (configuration not stated): the growth was 95.2%.

On to `Nc1c(C(=O)c2ccc(Cl)cc2)sc(Nc2ccccc2)c1-c1nc2ccccc2s1`, for which the growth was 58.8%.

In the case of `C=CC(=O)Nc1ccc2ncnc(Nc3cccc(NS(=O)(=O)CCC)c3Cl)c2c1`, the growth is 5.07% (active).

Take `CCN1C(=O)N(CC)C2C1NC(=S)N2/N=C/C=C/c1ccccc1` (configuration not stated): the growth is 55.1%.

Consider `Oc1cccc2c1NCCC2`, for which the growth was 12.4%.

On to `CCOC(=O)c1cnc2sc(-c3ccc(OC)cc3)nc2c1Cl`, for which the growth is 101%.

On to `Cc1ccc2nc(/C=C/c3ccc(N(C)C)cc3)cc(C)c2c1`, for which the growth is 62.1%.

Turning to `C=CCOC(=O)C1=C(C)N(CC)C(=O)N(CC)C1c1c(Cl)n(C)c2ccccc12` (configuration not stated), the growth is 89.9%.

Take `C=C(C)[C@@H]1CC[C@]2(COC(=O)c3cccnc3)CC[C@]3(C)[C@H](CC[C@@H]4[C@@]5(C)CCCN(C(=O)c6cccnc6)C(C)(C)[C@@H]5CC[C@]43C)[C@@H]12`: the growth was 19.9%.

On to `COc1ccc(C2=NN3C(C2)c2cc(Br)ccc2OC3c2ccncc2)cc1` (configuration not stated), for which the growth is 86.2%.

Consider `C=CC(=O)NCc1cccc(Nc2ncc(Br)c(NCCCNC(=O)C3CCC3)n2)c1`, for which the growth was 0.107% (active).

`O=C(O)/C=C/c1cn(-c2ccccc2)nc1-c1ccc(F)cc1`: the growth was 80.7%.

Regarding `CCNCCNc1c(C)c(-c2ccc(C(F)(F)F)cc2)c(C#N)c2nc3ccccc3n12`, the growth is 79.6%.

`O=C1CCc2c(sc3[nH]c(=S)n(-c4cc(C(F)(F)F)cc(C(F)(F)F)c4)c(=O)c23)C1`: the growth was -25.4% (active).

For the molecule `COc1cc2cc(Oc3ccc(NC(=O)Nc4ccc(F)c(C(F)(F)F)c4)cc3)c(C)nc2cc1OCCN1CCCCC1`, the growth was -52.5% (active).

Take `Cc1ccc2c(c1)CC(O)CC1C(=O)N(CCO)CC(=O)N21` (configuration not stated): the growth was 81.1%.

For `CC(C)(C)CC(C)(C)Nc1c(-c2c(O)c3ccccc3oc2=O)nc2sccn12`, the growth was 81.4%.

With `O=C1NC(=O)C(=Cc2cc(-c3ccc(Cl)cc3)n(-c3ccccc3)n2)C(=O)N1`, the growth is 101%.

Take `CCOC(=O)c1c2c(n3ccc(NC(=O)CCN4CCCC4)cc13)C(=O)c1ncccc1C2=O`: the growth is 105%.

With `COc1ccc(-c2ccc(-c3ccc(C(=N)N)o3)o2)cc1`, the growth is 37.9%.

For `CC(C)c1nc(N(C)S(C)(=O)=O)nc(-c2ccc(F)cc2)c1/C=C/C(=O)C[C@@H](O)CC(=O)O`, the growth was 95.6%.

For `CCOc1cc(\C=N/N=C(N)/C(N)=N\N=C/c2ccc(O)c(OCC)c2)ccc1O`, the growth is 108%.
